The source of these data is article PMC4336329 (PLoS ONE, 2015).

Hit rate of the full screen: of about 310,000 compounds, about 2,200 (0.71%) showed an effect of 50% or more. The effect is printed as a negative number. Shown is part of a subset that was picked to be rich in strong results.

In the test the target is human ether-à-go-go-related gene (hERG) potassium channel (human, UniProt Q12809). In words: primary screen, population patch clamp on CHO cells stably expressing hERG; higher = less effect of the substance.
human ether-à-go-go-related gene (hERG) potassium channel, sequence (Q12809 whole entry, looked up): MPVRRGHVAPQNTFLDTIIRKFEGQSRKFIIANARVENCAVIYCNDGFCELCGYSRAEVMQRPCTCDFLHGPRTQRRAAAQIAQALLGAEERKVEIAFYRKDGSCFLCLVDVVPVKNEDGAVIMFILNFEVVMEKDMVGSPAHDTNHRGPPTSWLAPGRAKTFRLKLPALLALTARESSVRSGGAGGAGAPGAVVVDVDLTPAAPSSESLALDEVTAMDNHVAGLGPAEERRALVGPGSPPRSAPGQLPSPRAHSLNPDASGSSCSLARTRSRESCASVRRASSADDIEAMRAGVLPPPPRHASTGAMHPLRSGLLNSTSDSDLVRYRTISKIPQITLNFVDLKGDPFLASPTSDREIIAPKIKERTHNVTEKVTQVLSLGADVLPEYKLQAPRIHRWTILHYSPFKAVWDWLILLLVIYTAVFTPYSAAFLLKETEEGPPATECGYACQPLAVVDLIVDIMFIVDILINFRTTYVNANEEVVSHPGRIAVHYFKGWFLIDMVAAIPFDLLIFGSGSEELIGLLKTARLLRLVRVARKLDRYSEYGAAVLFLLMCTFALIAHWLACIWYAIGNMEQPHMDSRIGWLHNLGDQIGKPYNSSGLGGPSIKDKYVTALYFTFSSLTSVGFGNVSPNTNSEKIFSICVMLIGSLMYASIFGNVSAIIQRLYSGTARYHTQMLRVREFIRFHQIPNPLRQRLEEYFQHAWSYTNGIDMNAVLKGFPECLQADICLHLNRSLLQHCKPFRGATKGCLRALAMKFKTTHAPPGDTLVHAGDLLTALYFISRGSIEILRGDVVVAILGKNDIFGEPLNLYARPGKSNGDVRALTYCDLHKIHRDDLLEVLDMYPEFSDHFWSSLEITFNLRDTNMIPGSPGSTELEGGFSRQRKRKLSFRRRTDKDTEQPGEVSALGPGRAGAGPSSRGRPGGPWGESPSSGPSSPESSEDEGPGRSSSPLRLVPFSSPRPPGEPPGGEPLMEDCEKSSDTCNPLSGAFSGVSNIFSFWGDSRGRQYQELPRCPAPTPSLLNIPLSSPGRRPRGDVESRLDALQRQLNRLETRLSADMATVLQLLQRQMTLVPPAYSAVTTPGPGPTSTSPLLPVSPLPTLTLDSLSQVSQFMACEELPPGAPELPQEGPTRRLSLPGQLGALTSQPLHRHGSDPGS
In the case of `O=C(c1ccco1)N1CCN(C(=O)c2ccc(-c3ccccc3Cl)o2)CC1`, the “hERG current change (%, negative = inhibition) at 1uM” value is recorded as -13.8%. As for `Cc1cc(-c2ccccc2)cc(-c2ccccc2)[n+]1CCc1ccccc1.[O-][Cl+3]([O-])([O-])[O-]`, the figure is -78.4%. The value for `Cc1ccc(-n2c(-c3ccccc3)c[n+]3c2CCC3)cc1.[Br-]` was -2.23%; that for `O=C(CN1C(=O)CCSc2ccccc21)Nc1ccc2c(c1)OCO2` was -4.53%. Regarding `CCOc1cc(-c2nc3cc(C)ccn3c2NCC2CCCO2)ccc1O` (stereo not drawn), the “hERG current change (%, negative = inhibition) at 1uM” value is reported as -47.3%.

Consider `COCCc1ncc(CN2CCC(C(=O)Nc3ccc(-n4cccn4)cc3)CC2)cn1`, for which the “hERG current change (%, negative = inhibition) at 1uM” value is on record as -5.56%. As for `COCCCn1c(C(=O)N2CCOCC2)cc2c(=O)n3cccc(C)c3nc21`, the figure is 1.75%; as for `OC(COc1ccccc1)CN1CCN(C(c2ccccc2)c2ccccc2)CC1` (stereo not drawn), -24.1%; as for `Cc1cc(=O)nc2c3ccccc3n(CC(=O)NCCCN3CCCC3=O)n12`, 10.4%. As for `C=CCn1c(=N)c(C(=O)NCCCOC)cc2c(=O)n3cccc(C)c3nc21`, the “hERG current change (%, negative = inhibition) at 1uM” value was -64.2%. Take `C[n+]1c2n(c3ccccc31)N=C(c1ccccc1)CS2.[Br-]`: the “hERG current change (%, negative = inhibition) at 1uM” value was determined as -17.3%. With `O=C(N/C(=C/c1cccc([N+](=O)[O-])c1)C(=O)N1CCCC1)c1ccccc1`, the “hERG current change (%, negative = inhibition) at 1uM” value amounted to -0.775%. On to `CCOC(=O)c1c(NC(=O)CCS(=O)(=O)c2ccccc2)sc2c1CCN(C(C)C)C2.Cl`, for which the “hERG current change (%, negative = inhibition) at 1uM” value is -64.6%.

`Cc1oc(C(C)(C)C)cc1C(=O)Nc1ccc(N2CCOCC2)cc1`: the “hERG current change (%, negative = inhibition) at 1uM” value was 4.63%. Take `CCOc1cccc(CN2CCN(CCCc3ccccc3)C(CCO)C2)c1O` (stereo not drawn): the “hERG current change (%, negative = inhibition) at 1uM” value is -54.7%. On to `CCN(CC)CCNC(=O)c1sc2nc(-c3ccccc3)cn2c1C`, for which the “hERG current change (%, negative = inhibition) at 1uM” value is -31.8%.

Regarding `[O-][n+]1onc2c3cc(-c4ccccc4)nnc3ccc21`, the “hERG current change (%, negative = inhibition) at 1uM” value was 1.69%.

With `CN(C)c1cccc(/C=C(\C#N)c2ccccc2)c1`, the “hERG current change (%, negative = inhibition) at 1uM” value is given as 14.2%. On to `CCC(=O)Nc1ccc2c(c1)nc(CCN1CCN(c3ccccn3)CC1)n2C`, for which the “hERG current change (%, negative = inhibition) at 1uM” value is recorded as 4.59%. As for `COC(=O)c1[nH]c2ccc(C)cc2c1NC(=O)C(C)N1CCN(C2CCCCC2)CC1` (stereo not drawn), the figure is -81%; as for `CCOC(=O)C1(CCCc2ccccc2)CCN(Cc2cn(CC)nc2C)CC1`, -59.8%; as for `CCn1nccc1C(=O)Nc1nc2ccccc2n1CCN1CCCCC1`, -11.2%. Regarding `CSc1ccccc1OCc1cc(C(=O)NC2CCc3ccccc32)no1` (stereo not drawn), the “hERG current change (%, negative = inhibition) at 1uM” value amounted to 17.2%. Turning to `O=C(c1cccc(N2C(=O)C3CC=CCC3C2=O)c1)N1CCCc2ccccc21` (stereo not drawn), the “hERG current change (%, negative = inhibition) at 1uM” value was determined as -16.3%. As to `CN(C)C(=O)C12CCC(C)(C(=O)C1Br)C2(C)C` (stereo not drawn), the “hERG current change (%, negative = inhibition) at 1uM” value is reported as 14.5%. In the case of `COc1ccccc1N1CCN(S(=O)(=O)c2ccc(-c3cnc(C4CC4)o3)cc2)CC1`, the “hERG current change (%, negative = inhibition) at 1uM” value is reported as 14%.

Take `Cc1ccc(C)c(Nc2ncnc(N)c2[N+](=O)[O-])c1`: the “hERG current change (%, negative = inhibition) at 1uM” value was found to be 9.83%.

Consider `CCOc1ccccc1CN1CCN(CCCc2ccccc2)CC1CCO` (stereo not drawn), for which the “hERG current change (%, negative = inhibition) at 1uM” value is recorded as -30%. For the compound `C/C(=N\NC(=O)CNC(=O)C(c1ccccc1)c1ccccc1)c1ccc(C(C)(C)C)cc1`, the “hERG current change (%, negative = inhibition) at 1uM” value is 2.98%.

Regarding `Cl.OCCN1CCN(CCOc2ccccc2-c2ccccc2)CC1`, the “hERG current change (%, negative = inhibition) at 1uM” value was determined as 6.46%. Turning to `CCc1cccc(C)c1NC(=O)CC1Oc2ccc(C)cc2NC1=O` (stereo not drawn), the “hERG current change (%, negative = inhibition) at 1uM” value is 11.9%. `Cc1ccccc1OCC(=O)Nc1ccccc1N1CCC(C)CC1`: the “hERG current change (%, negative = inhibition) at 1uM” value was 18.9%. As for `O=C(NCCN1CCN(C(=O)c2ccc(F)cc2)CC1)C(=O)NCc1ccccc1`, the figure is -75.1%. On to `CN1CCN(C(=O)/C(=C/c2ccc(N(C)C)cc2)NC(=O)c2ccccc2)CC1`, for which the “hERG current change (%, negative = inhibition) at 1uM” value was 7.18%. As for `COc1cc(OC)cc(C(=O)Oc2ccc(/C=N/Nc3nc4ccccc4s3)cc2OC)c1`, the figure is 0.482%; as for `COc1ccc(CN(CCN(C)C)c2ccccn2)cc1.O=C(O)/C=C\C(=O)O`, -0.0995%.

As for `CCC(=O)/C=C1\Sc2ccccc2N1CC`, the “hERG current change (%, negative = inhibition) at 1uM” value is 4.38%. As for `COc1cccc(NC(=S)N(CCCN2CCOCC2)C(C)c2cc3ccccc3o2)c1` (stereo not drawn), the figure is 10.6%; as for `COCCNCCCOc1ccc(Br)cc1Cl.O=C(O)C(=O)O`, 0.786%. The value for `O=C(NCc1ccccc1)c1onc(CSc2ccc(F)cc2)c1C(=O)NCCCN1CCOCC1` was -54.9%; that for `Cc1cc(C)nc(/N=C(\N)Nc2ccc(OCCC(C)C)cc2)n1` was -55.9%; that for `Cc1ccc(N=C2NC(=O)C(CC(=O)O)S2)cc1` (stereo not drawn) was 8.56%. As for `C[n+]1c2n(c3ccccc31)N=C(c1cc(C(C)(C)C)c(O)c(C(C)(C)C)c1)CS2.[Br-]`, the “hERG current change (%, negative = inhibition) at 1uM” value is on record as -63.5%. Take `CS(=O)(=O)O.Oc1ccc(C2CNCCc3c2cc(O)c(O)c3Cl)cc1` (stereo not drawn): the “hERG current change (%, negative = inhibition) at 1uM” value was determined as -0.982%. With `Cc1nc2ccc(Br)cc2c2c1CC(CO)O2` (stereo not drawn), the “hERG current change (%, negative = inhibition) at 1uM” value is given as 15.9%. Turning to `O=C(CSc1nc(-c2ccccc2)cc(=O)[nH]1)Nc1ccc(F)c(F)c1`, the “hERG current change (%, negative = inhibition) at 1uM” value was found to be 12.9%. Take `CCCCCC(O)(CCN1CCCCC1)c1ccc(OCC)cc1.Cl` (stereo not drawn): the “hERG current change (%, negative = inhibition) at 1uM” value is listed as -82%. `O=C(CSc1nc(Cc2ccccc2)nc2ccccc12)Nc1nc2c(s1)CCCC2`: the “hERG current change (%, negative = inhibition) at 1uM” value was 15.9%. As for `COCc1ccc(CN2CCCC(CCC(=O)NCc3cccc(OC)c3)C2)o1` (stereo not drawn), the figure is 11%. Turning to `Cc1cc(N2CCCC2)ccc1C=C(C#N)C#N`, the “hERG current change (%, negative = inhibition) at 1uM” value is listed as 1.28%. The value for `COCCCNCCC(CCC(C)C)c1ccc2c(c1)OCO2.Cl` (stereo not drawn) was -85.8%.

Turning to `O=C(O)C(=O)O.OC(COCc1ccc(Cl)cc1)CN1CC=C(c2ccccc2)CC1` (stereo not drawn), the “hERG current change (%, negative = inhibition) at 1uM” value is recorded as -84.2%. The value for `OCC1(CCOc2ccccc2)CCN(Cc2ccc3c(c2)OCCO3)CC1` was -31.2%; that for `CCCCN(CCCC)CC(O)COc1ccc(Br)cc1` (stereo not drawn) was -43.6%. As for `O=c1ccc(-c2nc3ccccc3n2Cc2ccccc2Cl)c[nH]1`, the figure is 4.18%; as for `OCC1(CCOc2ccccc2)CCN(Cc2cn[nH]c2-c2ccc(F)cc2)CC1`, -46.3%. On to `Cc1cccn2c(CN3CCSCC3)c(C(=O)N3CCOCC3)nc12`, for which the “hERG current change (%, negative = inhibition) at 1uM” value was found to be -1.36%. As for `Cc1ccccc1NC(=O)C1CCCN1C(=O)NC1CCCCC1` (stereo not drawn), the figure is 17.4%; as for `CCCn1c2c(c(=N)c3c1CCC3)CCC2.I`, 8.15%. The value for `Cc1cc(N2CCN(c3nc4ccccc4s3)CC2)n2ncnc2n1` was -74.9%. As for `CCOC(=O)C1(CCOC)CCN(Cc2cccc(OCc3ccccc3)c2)CC1`, the figure is 3.99%. Consider `COc1ccc(C[C@H]2CN3C(=NC[C@H]3Cc3ccccc3)N2CCNC(=O)CCC2CCCCC2)cc1`, for which the “hERG current change (%, negative = inhibition) at 1uM” value is on record as -49.2%. The value for `COc1cc(O)oc1C=Nc1ccc(Cl)cc1` was 10.9%; that for `CCN(CC)CCN1C(=O)Cn2c(C)c(C)c3cccc1c32.Cl` was -12.2%; that for `Nc1nc(CN2CCN(C(=O)c3ccco3)CC2)nc(Nc2cccc(Cl)c2)n1` was -76.3%.

For `Cc1cccc(N2CCN(C(=O)c3cc4c(=O)[nH]c5ccccc5c4n3C)CC2)c1C`, the “hERG current change (%, negative = inhibition) at 1uM” value was 11.2%.

Take `CSc1ccc(C(=O)C2CCCN(Cc3cccnc3)C2)cc1` (stereo not drawn): the “hERG current change (%, negative = inhibition) at 1uM” value was -4.37%.

On to `CS(=O)(=O)NNC(=O)CN1C(=O)C2C3C=CC(C3)C2C1=O` (stereo not drawn), for which the “hERG current change (%, negative = inhibition) at 1uM” value is listed as 22.9%.

As to `O=S(=O)(Nc1ccc(N2CCOCC2)cc1)c1cc(Cl)ccc1Cl`, the “hERG current change (%, negative = inhibition) at 1uM” value was 7.82%. Turning to `Fc1cccc(CN2CCN(Cc3nc(CCc4ccccc4)no3)CC2)c1`, the “hERG current change (%, negative = inhibition) at 1uM” value is recorded as 3.49%. The value for `O=C(C1CCC(CNS(=O)(=O)c2cccc3cccnc23)CC1)N1CCc2ccccc21` (stereo not drawn) was 1.06%; that for `COc1cc(CN2CCC(CO)(Cc3cccc(C(F)(F)F)c3)CC2)ccc1F` was -15.9%; that for `Cn1c(SCC(=O)NC(=O)Nc2ccccc2)nnc1-c1ccncc1` was 9.09%.

With `O=C(NCc1ccc(F)cc1)c1c2c(nc3ccccc13)CCN(Cc1ccccc1)C2`, the “hERG current change (%, negative = inhibition) at 1uM” value is reported as 0.811%. As for `Cc1cc2c(cc1C)C(c1ccccc1Br)CC(=O)N2` (stereo not drawn), the figure is 13.7%. As for `CCN1CCN(c2oc(COc3ccc(-c4ccccc4)cc3)nc2C#N)CC1`, the figure is 10.1%; as for `CC(=O)N1CCN(c2nc(-c3ccco3)c3c(c2C#N)CC(C)(C)SC3)CC1`, 7.62%. For `CCCC(=O)Nc1ccc2c(c1)nc(CCN1CCN(c3ccccn3)CC1)n2C`, the “hERG current change (%, negative = inhibition) at 1uM” value is 1.68%. The value for `CSc1ccc(CN2CCN(C(=O)c3ccc([N+](=O)[O-])cc3)CC2)cc1.O=C(O)C(=O)O` was -78.1%; that for `CC(OC(=O)c1cccs1)C(=O)NC1CC1` (stereo not drawn) was 7.03%; that for `Cc1sc2ncnc(NCC3(N4CCOCC4)CCCCC3)c2c1C` was -23%. Take `Cc1cc(NC(=O)CCC(=O)NNC(=O)c2ccc(C(C)(C)C)cc2)no1`: the “hERG current change (%, negative = inhibition) at 1uM” value is on record as 6.49%. The value for `Cc1c(O)ccc(NS(=O)(=O)c2ccccc2)c1C` was 13%.

In the case of `CCCOc1ccc(N2CC(C(=O)Nc3ccccc3C(=O)NCc3ccco3)CC2=O)cc1` (stereo not drawn), the “hERG current change (%, negative = inhibition) at 1uM” value is -29.5%.

`O=c1[nH]cnc2sc(-c3ccccc3)cc12`: the “hERG current change (%, negative = inhibition) at 1uM” value was 6.92%. The value for `C=CCn1c(O)c(C(C)=NCCN2CCCCC2)c(=O)[nH]c1=O` was 8.8%; that for `COc1ccc(C[C@@H]2CN3C(=NC[C@@H]3C)N2CCNC(=O)c2ccc(C)c(Br)c2)cc1` was -64.9%.
